Experimental findings from PubChem BioAssay (Tox21) are described below.

Results filed as inconclusive are left out. Unmarked numbers belong to inactive results. Activity calls are given as the source filed them. Unless noted, calls follow the shape of the dose curve; as a rule, active = well fitted curve in the direction sought with a large enough effect in the repeat runs; inconclusive = weak or mixed curves; inactive = no such curve, though single readings can be large; an effect the other way counts as inactive or inconclusive.

Test [1] in a line: qHTS assay to identify small molecule antagonists of the thyroid receptor (TR) signaling pathway - cell viability counter screen (AID 743064). Also: nearly all actives have a fitted effect of over 50% in size. Also: potency is read from the fitted curve at half-maximal effect. An outline of the steps:
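Same-well viability check: GH3.TRE-Luc cells stimulated with 1 nM T3 alongside test compound for 23.5 h, followed by CellTiter-Fluor fluorescence.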
Background: Quantitative high-throughput screening tests each substance at several concentrations.

Test [2] is described as follows: qHTS assay to identify small molecule antagonists of the thyroid receptor (TR) signaling pathway (AID 743065). Also: nearly all actives have a fitted effect of over 55% in size. Also: potency is read from the fitted curve at half-maximal effect. An outline of the steps: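 GH3.TRE-Luc rat pituitary cells (two TREs driving luciferase) were dosed with compound, then stimulated with 1 nM T3 (final) for 23.5 h at 37 C. ONE-Glo luminescence was the read-out, with CellTiter-Fluor fluorescence as the cytotoxicity counter-screen.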

Test [3] relates to thyroid hormone receptor (rat, GH3 cells). The experiment in a line: qHTS assay to identify small molecule agonists of the thyroid receptor (TR) signaling pathway (AID 743066; calls by dose curve).
Test [4] concerns the target Estrogen receptor (Homo sapiens) (UniProt P03372). The experiment in a line: qHTS assay to identify small molecule antagonists of the estrogen receptor alpha (ER-alpha) signaling pathway (AID 743069; active = well fitted curve in the direction sought with a large enough effect in the signal ratio in the repeat runs, not every such curve was filed as active; the % refers to the signal ratio). An outline of the steps:
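In this cell-based reporter format, GripTite HEK293 cells harbouring ER-alpha-UAS-bla were grown overnight with 2% charcoal-stripped FBS, dosed with DMSO-dissolved compounds, then challenged with 17beta-estradiol. After 18 hr at 37C, beta-lactamase activity was detected by FRET fluorescence.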

A short description of test [5]: qHTS assay to identify small molecule antagonists of the estrogen receptor alpha (ER-alpha) signaling pathway - cell viability counter screen (AID 743074; calls by dose curve; also: nearly all actives have a fitted effect of over 45% in size).
Test [6] addresses Estrogen receptor (Homo sapiens) (UniProt P03372). The experiment in a line: qHTS assay to identify small molecule agonists of the estrogen receptor alpha (ER-alpha) signaling pathway (AID 743075; calls by dose curve).
A short description of test [7]: qHTS assay to identify small molecule antagonists of the estrogen receptor alpha (ER-alpha) signaling pathway using the BG1 cell line (AID 743080; calls by dose curve;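 also: BG1 cells stimulated with 17beta-estradiol alongside compound; series mostly up to about 70 µM; nearly all actives have a fitted effect of over 25% in size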). An outline of the steps: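 After 5 days in phenol-red-free 10% charcoal-stripped FBS medium, BG1-Luc-4E2 cells were seeded, left 24 h at 37 C, co-treated with compounds and 17beta-estradiol for 21.5 h, then assayed for viability and luciferase.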

Test [8] is described as follows: qHTS assay to identify small molecule antagonists of the estrogen receptor alpha (ER-alpha) signaling pathway using the BG1 cell line - cell viability counter screen (AID 743081).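 Also: compound given together with 17beta-estradiol as the ER stimulus; series mostly up to about 70 µM; nearly all actives have a fitted effect of over 45% in size.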
In test [9] the target is Aromatase (Homo sapiens) (UniProt P11511). The experiment in a line: qHTS assay to identify aromatase inhibitors (AID 743083). Also: series mostly up to about 70 µM; nearly all actives have a fitted effect of over 55% in size.
Sequence of Aromatase (Homo sapiens) (P11511 whole entry, looked up): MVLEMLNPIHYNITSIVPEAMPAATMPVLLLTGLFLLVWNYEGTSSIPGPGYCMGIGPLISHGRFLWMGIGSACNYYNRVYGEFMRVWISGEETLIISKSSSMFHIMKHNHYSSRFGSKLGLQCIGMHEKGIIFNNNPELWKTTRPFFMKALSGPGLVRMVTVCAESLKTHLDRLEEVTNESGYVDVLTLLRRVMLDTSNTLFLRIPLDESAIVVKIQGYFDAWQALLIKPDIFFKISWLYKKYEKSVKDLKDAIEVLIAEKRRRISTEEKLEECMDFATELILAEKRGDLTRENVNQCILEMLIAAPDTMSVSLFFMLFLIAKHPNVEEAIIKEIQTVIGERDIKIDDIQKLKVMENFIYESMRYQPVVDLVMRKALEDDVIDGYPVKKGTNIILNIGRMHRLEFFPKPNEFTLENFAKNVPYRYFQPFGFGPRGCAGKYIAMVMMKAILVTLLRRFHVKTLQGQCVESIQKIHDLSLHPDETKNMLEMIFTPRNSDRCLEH
A short description of test [10]: qHTS assay to identify aromatase inhibitors - cell viability counter screen (AID 743084).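 Also: cells stimulated with testosterone during compound exposure; nearly all actives have a fitted effect of over 55% in size.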
Test [11] in a line: qHTS assay to identify small molecule that activate the aryl hydrocarbon receptor (AhR) signaling pathway - cell viability counter screen (AID 743086). Also: nearly all actives have a fitted effect of over 45% in size. Also: potency is read from the fitted curve at half-maximal effect. An outline of the steps: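 HepG2-AhR-luc (HG2L7.5c1) cells, 4000/well, treated 24 h at 37 C with compound; viability measured as CellTiter-Fluor fluorescence after 30 min in the same wells as the luciferase read.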
Test [12] deals with Peroxisome proliferator-activated receptor gamma (Homo sapiens) (UniProt P37231). The experiment in a line: qHTS assay to identify small molecule agonists of the peroxisome proliferator-activated receptor gamma (PPARg) signaling pathway (AID 743094; active = well fitted activation curve with a large enough effect in the signal ratio in the repeat runs, not every such curve was filed as active; the % refers to the signal ratio). Put shortly: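 Cells from the PPARg UAS-bla HEK293H line are plated and incubated 5 h at 37C. Compounds in DMSO are pinned in and left 17 h at 37C. LiveBLAzer B/G substrate is then added for 1 h at room temperature before fluorescence is measured.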
Sequence of Peroxisome proliferator-activated receptor gamma (Homo sapiens) (P37231 whole entry, looked up): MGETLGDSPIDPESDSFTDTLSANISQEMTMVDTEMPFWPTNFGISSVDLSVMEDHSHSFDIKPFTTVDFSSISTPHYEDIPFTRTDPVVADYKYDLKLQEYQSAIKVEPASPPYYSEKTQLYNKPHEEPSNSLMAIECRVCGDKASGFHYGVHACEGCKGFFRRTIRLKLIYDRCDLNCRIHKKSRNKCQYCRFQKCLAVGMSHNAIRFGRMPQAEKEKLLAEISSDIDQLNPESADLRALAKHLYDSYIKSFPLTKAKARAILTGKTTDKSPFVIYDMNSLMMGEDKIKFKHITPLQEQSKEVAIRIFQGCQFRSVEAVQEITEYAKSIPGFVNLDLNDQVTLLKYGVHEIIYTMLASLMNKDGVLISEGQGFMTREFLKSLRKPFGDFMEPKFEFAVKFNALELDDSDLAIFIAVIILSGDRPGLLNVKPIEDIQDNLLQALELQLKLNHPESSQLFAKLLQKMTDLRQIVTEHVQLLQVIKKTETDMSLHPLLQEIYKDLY

The target is the same in test [13]. The experiment in a line: qHTS assay to identify small molecule antagonists of the peroxisome proliferator-activated receptor gamma (PPARg) signaling pathway (AID 743191; calls by dose curve; also: series mostly up to about 63 µM; nearly all actives have a fitted effect of over 30% in size). Put shortly: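 GeneBLAzer PPARg UAS-bla HEK293H cells, 5 h post-plating, exposed to compounds 17 h at 37C. LiveBLAzer B/G FRET substrate added for 1 h at room temperature; beta-lactamase reporter read by fluorescence intensity.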

Test [14] is described as follows: qHTS assay to identify small molecule antagonists of the peroxisome proliferator-activated receptor gamma (PPARg) signaling pathway - cell viability counter screen (AID 743194). Also: nearly all actives have a fitted effect of over 55% in size. Put shortly:
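Cytotoxicity counter screen in PPARg-bla HEK293H cells, same wells as reporter assay. Compounds plus 50 nM rosiglitazone (final) for 17 h at 37 C, then viability read by CellTiter-Glo luminescence.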

Test [15] in a line: qHTS assay for small molecule agonists of the antioxidant response element (ARE) signaling pathway (AID 743202; active = well fitted activation curve with a large enough effect in the signal ratio in the repeat runs, not every such curve was filed as active; the % refers to the signal ratio). Put shortly:
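HepG2 ARE-bla cells; 16 h treatment at 37 C; FRET-based beta-lactamase fluorescence read after 2 h substrate incubation at room temperature.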

Test [16] in a line: qHTS assay for small molecule agonists of the antioxidant response element (ARE) signaling pathway - cell viability counter screen (AID 743203; calls by dose curve; also: nearly all actives have a fitted effect of over 55% in size). An outline of the steps: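 Cytotoxicity was tested in parallel with the ARE reporter screen. ARE-bla HepG2 cells were exposed to compounds for 16 hrs, and viability was taken from CellTiter-Glo luminescence.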
The nature of test [17]: qHTS assay for small molecule activators of the heat shock response signaling pathway - cell viability counter screen (AID 743209). Also: nearly all actives have a fitted effect of over 50% in size. Put shortly: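 Cytotoxicity counter screen run in parallel with the HSE beta-lactamase reporter, using the same wells. HeLa HSE-bla cells received compound for 5 h at 37 C; ATP-based CellTiter-Glo luminescence was measured after 30 min at room temperature.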

The nature of test [18]: qHTS assay for small molecule activators of the heat shock response signaling pathway (AID 743210; active = well fitted activation curve with a large enough effect in the signal ratio in the repeat runs, with a control signal flat, not every such curve was filed as active; the % refers to the signal ratio;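 also: HeLa cells with beta-lactamase reporter driven by heat shock elements; series mostly up to about 63 µM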). Put shortly: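 Following overnight attachment, HSE-bla HeLa cells received test compounds for 5 h at 37 C; beta-lactamase activity was then detected via FRET substrate fluorescence.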
The target of test [19] is Estrogen receptor (Homo sapiens) (UniProt P03372). The experiment in a line: qHTS assay to identify small molecule agonists of the estrogen receptor alpha (ER-alpha) signaling pathway using the BG1 cell line (AID 743079). Also: nearly all actives have a fitted effect of over 20% in size. Also: potency is read from the fitted curve at half-maximal effect.
Sequence of Estrogen receptor (Homo sapiens) (P03372 whole entry, looked up): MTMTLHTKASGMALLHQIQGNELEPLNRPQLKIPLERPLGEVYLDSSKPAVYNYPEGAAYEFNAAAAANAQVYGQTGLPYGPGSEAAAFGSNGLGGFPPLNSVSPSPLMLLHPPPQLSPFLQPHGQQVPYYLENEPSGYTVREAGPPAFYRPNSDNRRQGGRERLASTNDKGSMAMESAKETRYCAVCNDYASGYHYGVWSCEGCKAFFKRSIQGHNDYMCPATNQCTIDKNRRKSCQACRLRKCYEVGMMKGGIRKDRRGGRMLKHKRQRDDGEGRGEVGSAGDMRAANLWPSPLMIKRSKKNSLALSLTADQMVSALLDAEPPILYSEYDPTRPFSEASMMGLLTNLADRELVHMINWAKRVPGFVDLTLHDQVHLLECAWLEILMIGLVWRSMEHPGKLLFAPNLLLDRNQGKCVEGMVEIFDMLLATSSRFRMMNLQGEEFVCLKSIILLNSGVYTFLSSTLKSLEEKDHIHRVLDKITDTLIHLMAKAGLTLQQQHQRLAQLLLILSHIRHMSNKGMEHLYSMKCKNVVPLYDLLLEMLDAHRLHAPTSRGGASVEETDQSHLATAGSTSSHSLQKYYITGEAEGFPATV
In test [20] the target is Aryl hydrocarbon receptor (Homo sapiens) (UniProt P35869). The experiment in a line: qHTS assay to identify small molecule that activate the aryl hydrocarbon receptor (AhR) signaling pathway (AID 743085). Also: nearly all actives have a fitted effect of over 15% in size. Also: potency is read from the fitted curve at half-maximal effect.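 As to activation: HG2L7.5c1 human HepG2 liver cells with stably integrated DRE-driven firefly reporter; series mostly up to about 70 µM.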 An outline of the steps:
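Reporter assay in engineered HepG2 line HG2L7.5c1, whose plasmid carries twenty dioxin responsive elements upstream of firefly luciferase. Treatment lasted 24 h at 37C; ONE-Glo luminescence gauged induction.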

Sequence of Aryl hydrocarbon receptor (Homo sapiens) (P35869 whole entry, looked up): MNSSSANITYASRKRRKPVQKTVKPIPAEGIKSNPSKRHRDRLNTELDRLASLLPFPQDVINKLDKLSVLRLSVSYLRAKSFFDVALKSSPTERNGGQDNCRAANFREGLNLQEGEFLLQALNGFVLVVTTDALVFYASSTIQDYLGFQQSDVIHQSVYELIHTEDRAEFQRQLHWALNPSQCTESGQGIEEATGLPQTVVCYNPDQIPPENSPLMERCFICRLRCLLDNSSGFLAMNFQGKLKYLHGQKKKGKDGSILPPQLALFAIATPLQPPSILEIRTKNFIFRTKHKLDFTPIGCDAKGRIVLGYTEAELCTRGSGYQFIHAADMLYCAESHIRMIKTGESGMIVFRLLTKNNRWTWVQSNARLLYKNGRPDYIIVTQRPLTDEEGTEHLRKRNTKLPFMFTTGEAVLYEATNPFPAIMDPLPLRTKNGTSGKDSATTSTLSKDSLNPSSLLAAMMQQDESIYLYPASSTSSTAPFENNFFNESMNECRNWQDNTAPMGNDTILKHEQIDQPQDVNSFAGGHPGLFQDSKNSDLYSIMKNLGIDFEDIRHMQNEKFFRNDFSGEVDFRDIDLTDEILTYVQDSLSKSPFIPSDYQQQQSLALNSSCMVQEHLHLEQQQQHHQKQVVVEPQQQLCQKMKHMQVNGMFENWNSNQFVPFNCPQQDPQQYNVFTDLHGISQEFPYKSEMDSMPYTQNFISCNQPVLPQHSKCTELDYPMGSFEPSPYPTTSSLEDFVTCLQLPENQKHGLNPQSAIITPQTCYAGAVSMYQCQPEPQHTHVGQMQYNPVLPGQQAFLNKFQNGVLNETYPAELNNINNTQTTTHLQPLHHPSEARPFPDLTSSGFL

Take `CCOC(=O)CC(=O)c1ccccc1`: the Potency entry in test [1], in [2], in test [7], in test [9], in test [10] and in test [11] was “inactive” throughout. Further, the Potency result in test [13] and in test [15] was “inactive” in each case. The result in test [3], in [4], in test [5], in test [6], in test [8] and in test [12] was inactive. The compound was called inactive in [14], in test [16], in test [17] and in test [18].
Turning to `CN(C)c1ccc(C=O)cc1`, the Potency entry in [1], in test [2], in test [7], in [9], in [10] and in test [20] was “inactive” throughout. Besides, the Potency result in test [13] was “inactive”. The compound was classed as inactive in test [3], in [4], in [5], in [6], in test [8] and in [12]. Besides, the compound was called inactive in [14], in test [16], in [17] and in test [18]. In addition, the Potency in [19] is 54.5 µM (active).
`CC(=O)N[C@@H](CCC(=O)O)C(=O)O`: the Potency result in test [1], in test [2], in [9], in test [10], in test [20] and in [11] was “inactive” each time. For the same compound, the Potency result in test [13] was “inactive”. Also, the compound was classed as inactive in test [3], in test [5], in test [8], in test [12], in [14] and in [17]. Besides, the call in test [18] was inactive.
Turning to `O=C(NCCN1CCOCC1)c1ccc(Cl)cc1`, the Potency result in [1], in test [2], in [9], in [10], in [11] and in test [13] was “inactive” each time. The Potency entry in test [15] is “inactive”. Moreover, the call in test [3], in test [5], in test [8], in test [12], in [14] and in test [16] was inactive. Also, the outcome in test [17] and in test [18] was inactive.
In the case of `CC(C)(C)c1cc(CCC(=O)NN)cc(C(C)(C)C)c1O`, the Potency entry in [1], in test [2], in [9], in test [10], in test [20] and in test [11] was “inactive” each time. Moreover, the Potency entry in test [15] is “inactive”. Moreover, the compound was classed as inactive in test [3], in test [5], in [8], in test [12], in test [14] and in test [17]. For the same compound, the compound was classed as inactive in test [18].
`CC1COc2ccccc2N1` (stereo unspecified): the Potency entry in test [1], in test [2], in test [9], in test [10], in test [13] and in test [15] was “inactive” in each case. Further, the compound was called inactive in test [3], in test [5], in test [8], in test [12], in test [14] and in [16]. Also, the compound was called inactive in test [17]. For the same compound, in test [20], the Potency was 0.969 µM (active).
In the case of `CN(CCOc1ccc(NS(C)(=O)=O)cc1)CCc1ccc(NS(C)(=O)=O)cc1`, the Potency entry in test [1], in test [2], in [19], in [7], in test [9] and in [20] was “inactive” each time. The Potency entry in test [11] and in [15] was “inactive” throughout. In addition, the compound was classed as inactive in test [3], in test [5], in [6], in [8], in [12] and in test [14]. Further, the compound was classed as inactive in test [16], in test [17] and in test [18].
As to `COC(=O)CCc1ccc(OCC(O)CNC(C)C)cc1` (stereo unspecified), the Potency result in test [1], in test [2], in [9], in test [10], in [20] and in test [11] was “inactive” each time. Further, the Potency entry in [13] and in test [15] was “inactive” throughout. Moreover, the compound was classed as inactive in test [3], in [5], in [8], in test [12], in test [14] and in test [16]. The compound was called inactive in test [17] and in [18].
For `O=S(=O)(O)CCN1CCN(CCO)CC1`, the Potency entry in test [1], in test [2], in [9], in [10], in test [20] and in test [13] was “inactive” throughout. The outcome in test [3], in test [5], in [8], in test [12], in test [14] and in test [16] was inactive. The result in test [17] was inactive.
As to `O=C(CCN1CCN(CCO)CC1)N1c2ccccc2Sc2ccc(C(F)(F)F)cc21`, the values for the Potency in test [1], in [2] and in [11] were 13.3 µM (active), 21.1 µM (active) and 21.1 µM (active), respectively. Besides, the outcome in test [3], in test [4], in test [6], in [12], in [16] and in [17] was inactive. Moreover, the Potency entry in test [19], in [7], in [9], in [20] and in test [13] was “inactive” throughout.
As for `C[Si](C)(C)C`, the Potency entry in test [1], in [2], in test [9], in test [10], in [20] and in test [11] was “inactive” throughout. Moreover, the Potency entry in test [15] is “inactive”. Besides, the compound was called inactive in test [3], in test [5], in test [8], in test [12], in [16] and in [17].
`Nc1nnc(-c2cccc(Cl)c2Cl)c(N)n1`: the Potency result in test [1], in test [2], in [9], in test [10], in test [20] and in test [13] was “inactive” each time. For the same compound, the Potency result in test [15] is “inactive”. Besides, the compound was called inactive in [3], in test [5], in test [8], in test [12], in test [14] and in test [16]. Also, the outcome in test [17] and in test [18] was inactive.
Regarding `CC(S)C(=O)NCC(=O)O` (stereo unspecified), the Potency entry in test [1], in [2], in test [9], in test [10], in [20] and in test [11] was “inactive” throughout. Besides, the Potency entry in test [13] and in test [15] was “inactive” each time. For the same compound, the call in test [3], in test [5], in [8], in test [12], in test [14] and in test [16] was inactive. Moreover, the compound was classed as inactive in test [17] and in test [18].
Regarding `CC(=O)Nc1ccc(S(=O)(=O)Cl)cc1`, the Potency result in test [1], in test [2], in [9], in [10], in [20] and in test [11] was “inactive” each time. Besides, the Potency entry in [13] and in [15] was “inactive” in each case. In addition, the call in test [3], in test [5], in [8], in test [12], in test [14] and in test [16] was inactive. For the same compound, the call in test [17] and in [18] was inactive.
As to `O=C(/N=N/C(=O)OCc1ccccc1)OCc1ccccc1`, the Potency result in test [1], in test [2], in [9], in test [10], in test [11] and in test [15] was “inactive” throughout. Moreover, the outcome in test [3], in test [4], in test [6], in test [8], in test [12] and in [14] was inactive. Moreover, in [17], the call was inactive.
